NRP1-CendR mod: NRP-1/CendR interaction modulation; inhibition, % at 25 µM; AID 602438; FAM-RPARPAR peptide binding to NRP-1, fluorescence polarization; O14786; actives 0.85% (n = 360,000);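 active = inhibition or corrected inhibition above about 18%, plus a signal ratio from 0.5 to 1.5, limit read from the data, passing the limit was not always enough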
ARNT TACC3 PPI: disrupts binding between human ARNT and TACC3 | Q9Y6A5 | AlphaScreen His-ARNT PAS-B/GST-TACC3 binding, luminescence; TACC3 fragment carries E629A point mutation | inhibition, % at 9.99 µM | actives 0.66% (n = 390,000) | AID 623870;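 active = mean inhibition of replicates at least 50% and at least half of replicates each reaching 50%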;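 note: 0% = complete ARNT plus TACC3 wells and 100% = ARNT alone without TACC3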
PglD DTNB: blocks C. jejuni PglD acetyltransferase activity; purified PglD enzyme, DTNB colorimetric CoA detection; inhibition, % at 12.5 µM; actives 0.098% (n = 360,000); AID 602405; in the data active = inhibition above about 16%, passing the limit was not always enough
ALR H2O2 inh: blocks human ALR sulfhydryl oxidase activity | P55789 | purified ALR, DTT oxidation, H2O2 HRP-luminol luminescence | inhibition, % (no concentration beside the values) | actives 3.8% (n = 290,000) | AID 485317;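 active = mean replicate inhibition above about 79%, with every replicate also reaching it, limit read from the data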
PDI turbidity: PDI (human) enzyme inhibition; P07237; PDI insulin aggregation turbidity, A650, 90 min; inhibition, % at 10 µM; actives 0.052% (n = 350,000);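 active = mean inhibition across replicates of 30% or more, whatever share of single replicates reach that level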
Target sequence (P07237 whole entry, looked up): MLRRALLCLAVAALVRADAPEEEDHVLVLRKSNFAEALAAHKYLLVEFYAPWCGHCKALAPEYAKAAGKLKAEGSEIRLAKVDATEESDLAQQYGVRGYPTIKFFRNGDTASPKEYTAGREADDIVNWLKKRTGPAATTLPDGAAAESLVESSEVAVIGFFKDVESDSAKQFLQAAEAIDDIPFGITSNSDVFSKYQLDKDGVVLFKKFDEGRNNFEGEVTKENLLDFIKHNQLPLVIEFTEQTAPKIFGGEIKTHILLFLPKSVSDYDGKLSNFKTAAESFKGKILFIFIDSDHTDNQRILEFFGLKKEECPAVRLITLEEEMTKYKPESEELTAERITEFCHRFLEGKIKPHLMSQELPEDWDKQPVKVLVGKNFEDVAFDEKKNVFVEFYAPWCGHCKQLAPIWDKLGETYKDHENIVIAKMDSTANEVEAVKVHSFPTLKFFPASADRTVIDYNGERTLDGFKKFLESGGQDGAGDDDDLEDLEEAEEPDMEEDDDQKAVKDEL
ERp5 block: inhibitors of human ERp5. Q15084. ERp5 insulin aggregation, absorbance 650 nm, 90 min. inhibition, % at 9.99 µM. actives 0.05% (n = 350,000). AID 651711;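 active = mean replicate inhibition above about 25%, with every replicate also reaching it, limit read from the data, passing the limit was not always enough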
* marks the source's active call; other numbers are inactive results; ! = a repeat was not active. Shown is part of a subset that was picked to be rich in hits.

For CC(=O)OC1CC[C@]2(C#N)[C@H]3CC[C@]4(C)[C@H](C5C=CC(=O)O5)CCC4(O)C3CCC2(O)C1 (some centres undefined) the results were NRP1-CendR mod 22.3*, ARNT TACC3 PPI 2.9, PglD DTNB -0.6, ALR H2O2 inh -1.8, PDI turbidity -5.2 and ERp5 block 5.3.
O=C(Cc1ccccc1)N1CCCCN2[C@H](C1)[C@@H](c1ccc(-c3ccccc3)cc1)[C@@H]2CO was read as ARNT TACC3 PPI 7.0, PglD DTNB -2.2 and ERp5 block -1.5.
For N#Cc1cccc(-c2ccc([C@@H]3[C@H](CO)N4CCCCN(C(=O)Cc5cccnc5)C[C@@H]34)cc2)c1 the results were ARNT TACC3 PPI -0.6, PglD DTNB 0.3 and ERp5 block -4.8.
CCNc1ccc(P(=S)(N(C)C)N(C)C)cc1 was read as NRP1-CendR mod -15.0, ARNT TACC3 PPI -8.0, PglD DTNB 6.6, ALR H2O2 inh 98.9*, PDI turbidity 16.2 and ERp5 block 0.0.
`CC=Cc1ccc2n(c1=O)C[C@@H]1[C@@H](CO)[C@H](C(=O)OC)[C@H]2N1S(=O)(=O)c1ccccc1C` (mixture of isomers) gave ARNT TACC3 PPI -14.0, PglD DTNB 0.4 and ERp5 block 2.4.
`COc1ccccc1N1CCN(Cc2ccccc2Cl)CC1` gave NRP1-CendR mod 11.4, ARNT TACC3 PPI 1.1, PglD DTNB 6.2 and PDI turbidity -7.8.
Clc1ccccc1CN1CCN(c2ccccc2)CC1 was read as NRP1-CendR mod 11.9, ARNT TACC3 PPI 0.2, PglD DTNB 0.7, ALR H2O2 inh 98.7*, PDI turbidity -0.8 and ERp5 block 1.5.
`Cc1nn(Cc2ccccc2)c(C)c1C=C1C(=O)NC(=O)NC1=O` gave NRP1-CendR mod -20.1, PglD DTNB -5.5, ALR H2O2 inh 95.1* and PDI turbidity 2.5.
Screening CC[n+]1c(-c2ccccc2)c2cc(N)ccc2c2ccc(N)cc21 returned NRP1-CendR mod 46.9*, ARNT TACC3 PPI 0.8, PDI turbidity 0.2 and ERp5 block 1.1.
Screening COC(=O)[C@H]1[C@H](CO)[C@H]2Cn3c(ccc(/C=C/c4ccccc4)c3=O)[C@@H]1N2C(=O)C1CCC1 returned ARNT TACC3 PPI -13.1, PglD DTNB 5.4 and ERp5 block -1.6.
`Cc1ccc(OC(=O)N(C)C[C@H]2OCc3ccccc3-c3c(n(C)c4ccccc34)C(=O)N([C@H](C)CO)C[C@@H]2C)cc1` gave ERp5 block 3.2.
Screening C=CCN1CCc2cccc3c2[C@H]1Cc1ccc(O)c(O)c1-3 returned NRP1-CendR mod 14.0, ARNT TACC3 PPI -1.4, PglD DTNB -0.9, ALR H2O2 inh 99.5*, PDI turbidity 4.7 and ERp5 block -5.9.
Screening O=C(O)C12C3CCCC1C32c1ccccc1 (centres undefined) returned NRP1-CendR mod -0.2, ARNT TACC3 PPI 1.9, PglD DTNB -1.3, ALR H2O2 inh 99.4* and PDI turbidity 5.1.
Screening Oc1ccc(/C=N/NP(=S)(c2ccccc2)c2ccccc2)c(O)c1O returned NRP1-CendR mod 1.7, ARNT TACC3 PPI -6.5, PglD DTNB 4.6, ALR H2O2 inh 98.8* and PDI turbidity -0.8.
`Oc1ccc(/C=N/NP(=S)(c2ccccc2)c2ccccc2)cc1O` gave NRP1-CendR mod 3.6, ARNT TACC3 PPI 4.5, PglD DTNB -1.3, ALR H2O2 inh 98.8*, PDI turbidity -1.8 and ERp5 block 3.7.
COc1ccc(C#Cc2ccc([C@H]3[C@H]4CN(C(=O)Cc5cccnc5)CCCCN4[C@H]3CO)cc2)cc1 was read as ARNT TACC3 PPI 17.5, PglD DTNB -0.7 and ERp5 block -2.6.
Screening COc1c(C=C2C(=O)NC(=O)NC2=O)c(CCN(C)C(=O)c2ccccc2)cc2c1OCO2 returned NRP1-CendR mod 0.2, ARNT TACC3 PPI -3.7, PglD DTNB 1.2, ALR H2O2 inh 96.4* and ERp5 block -1.5.
For CCOc1ccccc1-n1c(O)c(C=Nc2ccc(N(CC)CC)cc2)c(=O)[nH]c1=O the results were NRP1-CendR mod -74.6, ARNT TACC3 PPI 4.2, PglD DTNB -14.3, ALR H2O2 inh 70.0 and PDI turbidity -4.9.
